Laboratory results: PubChem BioAssay
Active and inactive are the calls of the source.

Legend:
Albumin (Bos taurus) = Albumin (Bos taurus) (UniProt P02769); assay: bovine serum albumin binders on microarray, profiling panel, artefact control for SMM control protein annotation, biochemical, small-molecule microarray, Alexa647 label, 635/667 nm fluorescence (AID 1118); settings: BSA-A647 binding, fluorescence 635 nm, higher = more signal;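 also: score merges 667 nm emission intensity and signal-to-noise per printed compound spot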
Sequence of Albumin (Bos taurus) (P02769 whole entry, looked up): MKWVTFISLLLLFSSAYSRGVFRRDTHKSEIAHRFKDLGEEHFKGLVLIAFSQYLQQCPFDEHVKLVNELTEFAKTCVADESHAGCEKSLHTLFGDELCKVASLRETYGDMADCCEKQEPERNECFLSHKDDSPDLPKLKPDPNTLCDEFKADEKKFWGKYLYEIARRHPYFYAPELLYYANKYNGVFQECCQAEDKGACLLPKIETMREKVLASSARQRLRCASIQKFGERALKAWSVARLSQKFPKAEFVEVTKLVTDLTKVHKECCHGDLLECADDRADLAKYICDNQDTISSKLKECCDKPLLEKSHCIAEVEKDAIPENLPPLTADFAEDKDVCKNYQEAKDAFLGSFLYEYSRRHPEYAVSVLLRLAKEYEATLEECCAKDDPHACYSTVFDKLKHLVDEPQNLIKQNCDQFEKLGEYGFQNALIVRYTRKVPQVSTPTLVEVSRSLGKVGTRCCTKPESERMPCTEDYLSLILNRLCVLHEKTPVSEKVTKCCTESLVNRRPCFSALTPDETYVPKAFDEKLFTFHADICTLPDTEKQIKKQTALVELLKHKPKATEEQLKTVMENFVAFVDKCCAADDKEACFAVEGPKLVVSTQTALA

[1] = small-molecule microarray binders of probe aXIP, primary screen, biochemical, NeuroSMM set, 635/667 nm fluorescence (AID 1119); settings: higher = more signal, called active from +8 up or from −8 down;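 also: probe is the protein aXip251-270 applied at 1 µg/mL to compound-printed slides; binding of probe to printed compounds measured as 667 nm fluorescence plus signal to noise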
[2] = small-molecule binders of probe aNOTCH3, primary screen, biochemical, small-molecule microarray, 635/667 nm fluorescence (AID 1120); settings: higher = more signal;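 also: probe is a biotin-tagged antibody raised against NOTCH3 rather than NOTCH3 protein; score merges spot fluorescence near 667 nm with spot signal to noise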
[3] = small-molecule binders of probe aNOTCH2, primary screen, biochemical, small-molecule microarray, 635/667 nm fluorescence (AID 1121); settings: higher = more signal;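 also: score merges feature fluorescence read at 667 nm with its signal to noise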
[4] = target: Carbonic anhydrase 2 (Homo sapiens) (UniProt P00918); assay: CAII small-molecule binders, profiling panel, biochemical, small-molecule microarray, Alexa647-labelled CAII (AID 1122); settings: CAII-A647 binding fluorescence, higher = more signal
[5] = COS7 lysate on small-molecule microarray, probe aHis, 635 nm (AID 1123); settings: COS7 cell lysate, fluorescence, higher = more signal;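 also: z-score combines 667nm fluorescence intensity with signal-to-noise per printed compound spot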
[6] = compound binding in COS7 lysate, probe aLAP1, primary screen, cell lysate, small-molecule microarray (AID 1124); settings: probe aLAP1, fluorescence, higher = more signal;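 also: lysate comes from COS7 cells expressing LAP1 and is applied at 0.3 µg/mL; score merges spot fluorescence near 667 nm with signal-to-noise over triplicate slides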
Sam68 (KHDRBS1) = assay: Sam68 small-molecule binders, primary screen, biochemical, small-molecule microarray, 635 nm fluorescence (AID 1125); settings: small-molecule microarray binding, higher = more signal;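 also: score merges 667 nm channel intensity with signal to noise over triplicate slides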
[7] = system: Chordin-like protein 2 (CHRDL2); assay: CHRDL2 small-molecule binders, primary screen, biochemical, small-molecule microarray, 635 nm fluorescence (AID 1126); settings: small-molecule microarray binding, fluorescence 635 nm; higher = more signal;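 also: printed compound slides probed with Chrdl2 protein at 4 µg/mL for 1 h at 4 C; score merges 667 nm emission intensity with signal to noise over three replicate slides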
[8] = target: Concanavalin-A (Canavalia ensiformis) (UniProt P02866); assay: ConA small-molecule binders, primary screen, artefact control for SMM control protein annotation, biochemical, small-molecule microarray, Alexa647 label, 635 nm (AID 1127); settings: ConA-A647 binding fluorescence, higher = more signal;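 also: z combines 667 nm emission intensity with signal-to-noise across three replicate slides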
Sequence of Concanavalin-A (Canavalia ensiformis) (P02866 whole entry, looked up): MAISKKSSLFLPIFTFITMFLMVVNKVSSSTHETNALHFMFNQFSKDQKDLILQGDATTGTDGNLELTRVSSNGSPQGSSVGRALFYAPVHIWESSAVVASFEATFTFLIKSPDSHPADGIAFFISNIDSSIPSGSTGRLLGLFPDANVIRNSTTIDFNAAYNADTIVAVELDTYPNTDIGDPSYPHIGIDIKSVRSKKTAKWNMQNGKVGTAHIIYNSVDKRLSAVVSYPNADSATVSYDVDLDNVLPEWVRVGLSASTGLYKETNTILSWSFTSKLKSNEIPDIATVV

[9] = anti-His antibody binders, primary screen, artefact control for SMM control protein annotation, biochemical, small-molecule microarray, 635 nm fluorescence (AID 1128); settings: anti-His Alexa647 antibody binding, higher = more signal;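 also: score merges feature fluorescence with signal-to-noise for each printed compound spot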
[10] = system: Human papillomavirus type 1a E7 protein (residues 1-88); assay: HPV1a E7 small-molecule binders, primary screen, biochemical, small-molecule microarray, residues 1-88, 635 nm (AID 1129); settings: small-molecule microarray binding, fluorescence 635 nm; higher = more signal
[11] = target: Focal adhesion kinase 1 (Homo sapiens) (UniProt Q05397); assay: small-molecule microarray binders of FAK, primary screen, biochemical, 635/667 nm fluorescence, BSA, DTT (AID 1130); settings: PTK2 binding, 635 nm fluorescence, higher = more signal;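 also: composite of spot emission at 667 nm and signal to noise over triplicate slides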
Sequence of Focal adhesion kinase 1 (Homo sapiens) (Q05397 whole entry, looked up): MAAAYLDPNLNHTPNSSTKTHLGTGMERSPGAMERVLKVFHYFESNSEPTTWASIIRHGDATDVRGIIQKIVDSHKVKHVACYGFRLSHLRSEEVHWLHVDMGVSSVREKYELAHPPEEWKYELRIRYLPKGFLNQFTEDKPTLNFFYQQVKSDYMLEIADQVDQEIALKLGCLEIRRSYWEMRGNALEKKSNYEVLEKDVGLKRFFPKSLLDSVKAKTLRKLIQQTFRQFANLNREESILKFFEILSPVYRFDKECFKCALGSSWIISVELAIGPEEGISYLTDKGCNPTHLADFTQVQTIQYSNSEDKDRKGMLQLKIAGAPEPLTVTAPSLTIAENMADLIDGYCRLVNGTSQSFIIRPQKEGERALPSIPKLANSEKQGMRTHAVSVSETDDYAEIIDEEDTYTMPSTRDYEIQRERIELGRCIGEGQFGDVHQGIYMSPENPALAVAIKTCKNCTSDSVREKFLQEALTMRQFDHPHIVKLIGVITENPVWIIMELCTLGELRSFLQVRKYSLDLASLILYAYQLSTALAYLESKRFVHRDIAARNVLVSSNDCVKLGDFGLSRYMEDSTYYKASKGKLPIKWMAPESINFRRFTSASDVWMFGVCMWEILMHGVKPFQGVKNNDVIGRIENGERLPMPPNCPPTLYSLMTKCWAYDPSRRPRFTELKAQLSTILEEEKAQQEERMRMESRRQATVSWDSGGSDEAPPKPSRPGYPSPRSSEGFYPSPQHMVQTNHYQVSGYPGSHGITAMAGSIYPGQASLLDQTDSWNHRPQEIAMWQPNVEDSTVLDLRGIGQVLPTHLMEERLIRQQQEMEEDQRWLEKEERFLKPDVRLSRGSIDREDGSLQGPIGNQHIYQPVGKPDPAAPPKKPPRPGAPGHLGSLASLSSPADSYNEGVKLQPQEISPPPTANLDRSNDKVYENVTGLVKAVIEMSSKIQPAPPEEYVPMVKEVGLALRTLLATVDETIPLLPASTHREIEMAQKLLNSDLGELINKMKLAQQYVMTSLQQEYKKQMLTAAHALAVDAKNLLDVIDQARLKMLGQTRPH

[12] = system: Fibrinogen (Alexa647-labelled); assay: fibrinogen binders on compound microarrays, profiling panel, artefact control for SMM control-protein annotation, biochemical, small-molecule microarray, 635/667 nm fluorescence (AID 1131); settings: fibrinogen-A647 binding fluorescence, higher = more signal;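 also: z-score merges 667 nm fluorescence with per-spot signal-to-noise over triplicate slides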
[13] = target: Follistatin (Homo sapiens) (UniProt P19883); assay: follistatin binders on small-molecule microarrays, primary screen, biochemical, small-molecule microarray, 635/667 nm fluorescence (AID 1132); settings: FST binding, 635 nm fluorescence, higher = more signal
Sequence of Follistatin (Homo sapiens) (P19883 whole entry, looked up): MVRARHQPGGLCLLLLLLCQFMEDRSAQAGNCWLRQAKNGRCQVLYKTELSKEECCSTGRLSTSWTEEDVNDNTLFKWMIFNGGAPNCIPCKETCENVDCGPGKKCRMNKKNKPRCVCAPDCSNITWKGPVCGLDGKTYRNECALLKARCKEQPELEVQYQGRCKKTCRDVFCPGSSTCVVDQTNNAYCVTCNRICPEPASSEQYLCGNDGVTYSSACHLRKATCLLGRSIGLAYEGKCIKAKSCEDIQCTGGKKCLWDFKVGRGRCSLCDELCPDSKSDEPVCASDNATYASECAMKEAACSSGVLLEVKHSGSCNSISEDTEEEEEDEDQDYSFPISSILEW

[14] = target: Fibroblast growth factor 2 (Homo sapiens) (UniProt P09038); assay: FGF2 binders on small-molecule microarrays, primary screen, biochemical, small-molecule microarray, 635/667 nm fluorescence (AID 1133); settings: small-molecule microarray binding, FGF2, fluorescence 635/667; higher = more signal
Sequence of Fibroblast growth factor 2 (Homo sapiens) (P09038 whole entry, looked up): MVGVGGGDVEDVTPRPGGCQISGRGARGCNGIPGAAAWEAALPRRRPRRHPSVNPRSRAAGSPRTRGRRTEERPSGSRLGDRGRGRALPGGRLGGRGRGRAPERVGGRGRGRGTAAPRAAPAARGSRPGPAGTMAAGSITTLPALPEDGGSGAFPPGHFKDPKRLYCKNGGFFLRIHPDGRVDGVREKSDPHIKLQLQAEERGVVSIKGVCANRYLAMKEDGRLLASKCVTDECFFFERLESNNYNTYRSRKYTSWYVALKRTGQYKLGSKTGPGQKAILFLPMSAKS

[15] = mitochondrial membrane potential change in A549 cells, profiling panel, cell-based, JC-1 fluorescence, basal, 24 h, 100 nL (AID 1138); settings: higher = more signal;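 also: A549 lung adenocarcinoma cells under basal conditions with no added stimulus; test concentration not given here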
Lefty1 = Lefty1 binders on small-molecule microarrays, primary screen, biochemical, small-molecule microarray, 635/667 nm fluorescence (AID 1139); settings: small-molecule microarray binding, fluorescence 635/667; higher = more signal
[16] = system: wheat germ agglutinin (Triticum aestivum), Alexa647-labelled; assay: wheat germ agglutinin binders on compound microarrays, profiling panel, artefact control for SMM control-protein annotation, biochemical, small-molecule microarray, 635/667 nm fluorescence (AID 1140); settings: WGA-A647 binding, 635 nm fluorescence, higher = more signal;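 also: score merges 667 nm feature emission with signal to noise over triplicate slides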
[17] = target: Luciferin 4-monooxygenase (Photinus pyralis) (UniProt P08659); assay: firefly luciferase enzyme inhibitors, primary screen, biochemical, luminescence, purified enzyme, 2006 set (AID 1141); settings: SteadyGlo luminescence, 30 min, higher = more signal, called active from +8 up or from −8 down;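 also: cell-free assay with purified firefly luciferase at 100 ng per well in PBS; test concentration not given here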
Sequence of Luciferin 4-monooxygenase (Photinus pyralis) (P08659 whole entry, looked up): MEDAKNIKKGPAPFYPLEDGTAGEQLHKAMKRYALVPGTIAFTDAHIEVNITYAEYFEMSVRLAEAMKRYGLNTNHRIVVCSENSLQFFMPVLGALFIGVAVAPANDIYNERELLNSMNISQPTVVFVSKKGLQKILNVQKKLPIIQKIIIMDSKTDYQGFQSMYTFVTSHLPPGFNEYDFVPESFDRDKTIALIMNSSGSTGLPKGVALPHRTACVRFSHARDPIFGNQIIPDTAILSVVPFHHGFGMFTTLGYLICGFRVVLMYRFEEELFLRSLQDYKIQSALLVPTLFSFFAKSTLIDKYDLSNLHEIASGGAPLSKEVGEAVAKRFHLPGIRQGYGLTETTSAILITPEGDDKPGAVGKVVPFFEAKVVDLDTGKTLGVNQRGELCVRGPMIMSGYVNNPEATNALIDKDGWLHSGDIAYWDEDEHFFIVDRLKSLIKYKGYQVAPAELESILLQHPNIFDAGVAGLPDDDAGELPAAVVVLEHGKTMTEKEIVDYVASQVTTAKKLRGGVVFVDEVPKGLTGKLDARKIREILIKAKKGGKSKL

| Compound | composite z-score (Albumin (Bos taurus)) | composite Z-score [1] | composite z-score [2] | composite z-score [3] | composite z-score [4] | composite z-score [5] | composite z-score [6] | composite z-score (Sam68 (KHDRBS1)) | composite z-score [7] | composite z-score [8] | composite z-score [9] | composite z-score [10] | composite z-score [11] | composite z-score [12] | composite z-score [13] | composite z-score [14] | z-score [15] | composite z-score (Lefty1) | composite z-score [16] | z-score [17] |
| --- | --- | --- | --- | --- | --- | --- | --- | --- | --- | --- | --- | --- | --- | --- | --- | --- | --- | --- | --- | --- |
| CCOC(=O)[C@H](Cc1ccccc1)NC(=O)CCC1CC(OC(=O)NCCc2ccc(F)cc2)CC2(CCCC(COC(=O)NCCc3ccccc3OC)O2)O1 (stereo not given in full) | 0.667 | -0.449 (inactive) | -0.0984 | -0.14 | 0.303 | 1.46 | 0.854 | 1.12 | 0.405 | 1.09 | 0.949 | 1.15 | 0.165 | 0.916 | 0.818 | 0.888 | -0.366 | 1.11 | 0.441 | 0.451 (inactive) |
| COc1cccc([C@H]2Oc3ccc(OC)cc3C(=NO[C@H](C)c3cn([C@H](CO)Cc4ccccc4)nn3)[C@@H]2O)c1 | -1.28 | -0.372 (inactive) | -0.208 | -0.187 | 0.406 | 0.418 | 0.0672 | -0.779 | 0.08 | -2.12 | 0.533 | -0.323 | -0.181 | -0.095 | -0.0053 | 0.185 | -0.685 | 0.0027 | -0.124 | 0.417 (inactive) |
| CC[C@@H](c1ccccc1)n1c(=O)n2n(c1=O)[C@H]1[C@H](O)[C@@H]3O[C@@H]3C(=O)[C@H]1CC2 | 0.208 | 0.214 (inactive) | -0.0745 | -0.135 | -0.245 | -0.372 | -0.262 | 0.0274 | 0.673 | 0.576 | -0.276 | 0.0346 | 0.0786 | -0.0351 | 0.295 | 0.319 | 0.276 | 0.387 | 0.13 | -1.23 (inactive) |
| CCCCC#C[C@@H]1C=C[C@H](Oc2cc(OC)c(OC)c(OC)c2)[C@@H](COC(=O)OCC)O1 | 0.227 | 0.0299 (inactive) | -0.128 | -0.0907 | -0.165 | -0.642 | 0.211 | -0.25 | 0.251 | -0.0793 | 0.054 | -0.637 | -0.253 | 0.388 | 0.135 | 0.265 | 2.36 | 0.386 | -0.0925 | -1.12 (inactive) |
| COc1cccc([C@H]2Oc3ccc(OC)cc3C(=NOC[C@@H](O)[C@H]3O[C@@H]4OC(C)(C)O[C@@H]4[C@H]3O)[C@@H]2O)c1 | 0.891 | -0.563 (inactive) | 0.0831 | -0.139 | -0.149 | 0.48 | 0.248 | 0.706 | 0.461 | 0.532 | -1.33 | 0.372 | 0.263 | 0.213 | 0.418 | 0.318 | -0.315 | 0.892 | -0.0123 | -4.03 (inactive) |
| O=C1C[C@@H](O)[C@@H](O)[C@@H]2[C@@H]3C(=O)N(Cc4ccccc4)C(=O)[C@@H]3CC[C@@H]12 | 0.256 | 0.277 (inactive) | -0.0328 | -0.12 | 0.0093 | -0.281 | 0.213 | 0.63 | 0.791 | 0.633 | 0.467 | 0.789 | 0.0901 | 0.547 | 0.892 | 0.895 | -0.305 | 0.551 | 0.0697 | -0.0665 (inactive) |
| COC(=O)[C@H](C)NC(=O)CCC1CC(OC(=O)NCc2ccc3c(c2)OCO3)CC2(CCCC(COC(=O)NCCc3ccccc3OC)O2)O1 (stereo not given in full) | 0.159 | 0.0923 (inactive) | -0.125 | -0.0646 | 0.472 | 1.36 | 0.117 | 0.735 | -0.0443 | -0.706 | 0.911 | 0.638 | -0.122 | 0.626 | -0.0381 | -0.0304 | 0.159 | -0.0317 | 0.817 | 0.559 (inactive) |
| O=C1OCCC=C1C(O)CCc1ccccc1 (stereo not given) | -0.561 | 0.149 (inactive) | -0.158 | -0.145 | 0.192 | -0.215 | 0.181 | -0.0924 | 0.575 | -0.0631 | -0.139 | 0.638 | -0.226 | 0.913 | 0.347 | 0.332 | -0.602 | 0.299 | 0.412 | 0.151 (inactive) |
| CCN1C(=O)[C@H]2[C@H]3[C@H](O)[C@H](O)CC(=NOCC(C)C)[C@@H]3CC[C@H]2C1=O | 0.612 | -0.0562 (inactive) | 0.179 | -0.126 | 0.459 | 1.1 | -0.202 | 1.3 | 0.72 | 0.0131 | 0.768 | 1.04 | 0.627 | 0.231 | 0.84 | 0.0017 | -0.753 | 0.625 | -0.0157 | 0.887 (inactive) |
| CCCNC(=O)OC[C@H]1O[C@H](CCON=C(C)CCC(=O)OC[C@H]2O[C@H](c3ccccc3)C=C[C@@H]2Oc2ccc(OC)cc2)C=C[C@@H]1Oc1ccc(OC)cc1 | 0.161 | -0.0662 (inactive) | -0.0762 | -0.14 | -0.459 | -0.528 | -0.155 | -1.25 | -0.181 | -0.721 | 2.6 | -1.45 | -0.447 | -0.467 | -0.342 | -0.273 | 0.424 | 0.171 | 0.619 | 1 (inactive) |
| CCOC(=O)[C@H](Cc1ccccc1)NC(=O)CCC1CC(OC(=O)NCc2ccc3c(c2)OCO3)CC2(CCCC(COC(=O)NCCc3ccccc3OC)O2)O1 (stereo not given in full) | 0.485 | -0.344 (inactive) | 0.0225 | -0.184 | 0.253 | 1.05 | -0.0407 | 1.29 | 1.06 | 1.1 | 0.969 | 1.2 | 0.492 | 1 | 1.07 | 1.32 | -0.654 | 1.36 | 0.63 | 0.274 (inactive) |
